In PubChem BioAssay (NCATS):
Values joined by “and” are separate entries in the source; they are usually repeats but may differ in a detail not shown here. Equal entries are not always repeated. Records with an inconclusive call do not appear. A structure can be active in one record and inactive in another. Active and inactive are the calls of the source. The call rests on the fitted dose curve; in most records, active means well fitted curve in the direction sought with a large enough effect; inconclusive means small, poorly fitted or top-dose-only effect, or another doubt; inactive means no such curve, though single readings can be large; an effect the other way counts as inactive or inconclusive.

How the values were obtained:
[1] = Viability qHTS for spleen associated tyrosine kinase inhibitor (SYKi) naive MV4-11 cells (AID 1963823); further: nearly all actives have a fitted effect of over 40% in size
How it was run: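 Seeding of 500 SYKi-naive MV4-11 cells per well onto pre-dispensed compounds preceded a 72 hr incubation at 37 C. Luminescent CellTiter-Glo signal, read after 10 min at room temperature, reflected viable cells.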

[2] = Viability qHTS for spleen associated tyrosine kinase inhibitor (SYKi) drug resistant MV4-11 cells (AID 1963824); further: nearly all actives have a fitted effect of over 35% in size
How it was run: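 SYK-inhibitor-resistant MV4-11 AML cells were seeded at 500 per well onto compound and cultured 72 hours (37 °C, 5% CO2). CellTiter-Glo was then added, and after 10 min at room temperature, luminescence gave viability.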

[3] = Cellular viability qHTS for adrenocortical cancer (ACC) cell line SW-13 (AID 1963989); settings: SW-13 ACC cells viability, CellTiter-Glo, 48 h; activity (max response): stronger effect = lower value; further: nearly all actives have a fitted effect of over 65% in size;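 on activity (max response): cells grown in serum-free medium with ITS supplement; on the % scale 0 is the no-effect control and ±100 the full control effect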
How it was run: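 48 h treatment, SW-13 in ITS/DMEM serum-free; doses up to 46 uM; readout CellTiter-Glo luminescence; curve fit four-parameter logistic.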

[4] = Cellular viability qHTS for adrenocortical cancer (ACC) cell line NCI-H295R (AID 1963990); further: nearly all actives have a fitted effect of over 60% in size;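 on activity change, negative = viability loss: 0% = DMSO only wells and -100% = full killing with cytotoxic reference compound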
How it was run: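 Compound titrations (up to 46 uM final) are applied to NCI-H295R cultures for 48 h at 37C. Viable cell number is estimated by CellTiter-Glo signal, normalised to DMSO and doxorubicin controls.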
Potency means the concentration at half of the fitted maximal effect.

Row | Compound | Potency [1] | Potency [2] | activity (max response) [3] | Potency [4] | Potency [3] | viability (% of control) [1] | viability, % of control [2] | activity change, negative = viability loss [4]
1 | CNC(=O)[C@H]1O[C@@H](n2cnc3c(NCc4cccc(I)c4)nc(Cl)nc32)[C@H](O)[C@@H]1O | 14.8 µM (active) | 8.33 µM (active) | 2.68% (inactive) | inactive | – | – | – | –
2 | O=C(NCc1cccc(O)c1)Nc1nc(-c2ccncc2)cs1 | 10.3 µM (active) | 16.4 µM (active) | -22.1% (inactive) | inactive | – | – | – | –
3 | Nc1ccc(/C=C/C(=O)NCc2cc3cc(-c4ccc(C(=O)N5CCC(F)(F)CC5)cc4)cc(-c4ccc(F)cc4)c3o2)cn1 | 148 nM (active) and 184 nM (active) | 0.206 µM (active) | – | 1 µM (active) | 1.12 µM (active) | – | – | –
4 | NC1=N[C@@]2(c3cc(NC(=O)c4ccc(F)cn4)ccc3F)COC[C@H]2CS1 | inactive | 14.8 µM (active) | -8.2% (inactive) | inactive | – | – | – | –
5 | CN(C)CCCSc1ccccc1NC(=O)/C=C/c1ccccc1 | inactive | inactive | 8.03% (inactive) | inactive | – | – | – | –
6 | CN1CCN(c2ccc3nc(-c4cc(C(C)(C)C)c(OCCCC(=O)NCCCN=[N+]=[N-])c(C(C)(C)C)c4)[nH]c3c2)CC1 | 5.25 µM (active) | 5.25 µM (active) | – | 3.16 µM (active) | 3.98 µM (active) | – | – | –
7 | CCCCNC(=O)NS(=O)(=O)c1ccc(C)cc1 | inactive | inactive | 2.87% (inactive) | inactive | – | – | – | –
8 | CN(C)CCOc1ccccc1Cc1ccccc1 | inactive | inactive | 9.36% (inactive) | inactive | – | – | – | –
9 | CC(C)C[C@H](NC(=O)[C@H](Cc1ccccc1)NC(=O)OCc1ccccc1)C(=O)C=O | 23.5 µM (active) | 20.9 µM (active) | -18.6% (inactive) | inactive | – | – | – | –
10 | N#Cc1ccc(C2CCCc3cncn32)cc1 (stereo unspecified) | inactive | inactive | -11.9% (inactive) | inactive | – | – | – | –
11 | C[C@]12CCC3=C4CCC(=O)C=C4CC[C@H]3[C@@H]1CC[C@@]2(O)CC#N | inactive | inactive | 0.0754% (inactive) | inactive | – | – | – | –
12 | C[C@H]1COCCN1c1cc(C2(S(=O)(=O)C3CC3)CC2)nc(-c2ccc(NC(=S)NCCO)cc2)n1 | 0.0184 µM (active) | 0.0731 µM (active) | – | 1.12 µM (active) | 0.316 µM (active) | – | – | –
13 | O=C(O)CCNC(=O)c1ccccc1 | inactive | inactive | 1.23% (inactive) | inactive | – | – | – | –
14 | CC(=O)O[C@]1(C(C)=O)CC[C@H]2[C@@H]3C=C(C)C4=CC(=O)CC[C@]4(C)[C@H]3CC[C@@]21C | inactive and 16.6 µM (active) | 14.8 µM (active) | 8.88% (inactive) and -22.2% (inactive) | inactive | – | – | – | –
15 | CC(C)(C)c1ccc(O)c(O)c1 | 9.69 µM (active) | 6.11 µM (active) | – | 8.91 µM (active) | 10 µM (active) | – | – | –
16 | Cc1cc(OCCCc2c3n(c4c(-c5c(C)nn(C)c5C)c(Cl)ccc24)[C@H](C)CN(c2cn(C)c4ccc(C(=O)O)cc24)C3=O)cc(C)c1Cl | 0.742 µM (active) | 0.662 µM (active) | – | 2 µM (active) | 2 µM (active) | – | – | –
17 | CC(=O)O[C@H]1CC[C@@]2(C)C(=CC[C@@H]3[C@@H]2CC[C@]2(C)C(C(C)=O)=CC[C@@H]32)C1 | inactive | inactive | 8.77% (inactive) | inactive | – | – | – | –
18 | CN(C)CCOc1ccc(/C(=C(/CCCl)c2ccccc2)c2ccccc2)cc1 | 14.8 µM (active) | 13.2 µM (active) | -6.2% (inactive) | 8.91 µM (active) | – | – | – | –
19 | CS(=O)(=O)N1CCC(NC(=O)c2[nH]ncc2NC(=O)c2c(Cl)cccc2Cl)CC1 | 0.934 µM (active) | 0.291 µM (active) | – | 11.2 µM (active) | 3.98 µM (active) | – | – | –
20 | O=C1c2ccccc2C(=O)C1c1ccc(Br)cc1 | inactive | inactive | 7.53% (inactive) | inactive | – | – | – | –
21 | Cn1cc(/C=C/C(=O)c2cccc(F)c2)cc1/C=C/C(=O)NO | 3.72 µM (active) | 4.17 µM (active) | 9.4% (inactive) | inactive | – | – | – | –
22 | O=C1[C@H](CC[C@H](O)c2ccc(F)cc2)[C@@H](c2ccc(O)cc2)N1c1ccc(F)cc1 | 20.6 µM (active) and 20.9 µM (active) | 14.6 µM (active) and 20.9 µM (active) | -3.67% (inactive) and -14.5% (inactive) | inactive | – | – | – | –
23 | COc1cc2c(cc1OC)CN(CCc1ccc(-n3nnc(-c4cc(OC)c(OC)cc4NC(=O)c4cc(=O)c5ccccc5o4)n3)cc1)CC2 | – | – | -2.39% (inactive) | – | – | 79.1% [at 0.588 µM] (inactive) | 98% [at 0.588 µM] (inactive) | -5.76% [at 0.587 µM] (inactive)
24 | FC(F)(F)c1ccc(Nc2nc(-c3c(C(F)(F)F)nc4ccccn34)cs2)cc1 | 0.184 µM (active) | 0.13 µM (active) | – | 0.316 µM (active) | 0.282 µM (active) | – | – | –
